Screens as filed in PubChem.
This is a sample that favours compounds with a hit; in the whole collection about 2.8% have one here.
KLK7 zymogen act – activates the human kallikrein-7 zymogen; AID 652039; purified proKLK7, EDANS-DABCYL substrate fluorescence; 100% is mature enzyme control, 0% vehicle; activation, % at 7 µM; 370,000 compounds, 0.9% hits;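 active means activation above the mean of all tested compounds plus 3 SD, computed per campaign excluding outliers beyond control limits, cut at about 13% in these data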
Target sequence (P49862 whole entry, looked up): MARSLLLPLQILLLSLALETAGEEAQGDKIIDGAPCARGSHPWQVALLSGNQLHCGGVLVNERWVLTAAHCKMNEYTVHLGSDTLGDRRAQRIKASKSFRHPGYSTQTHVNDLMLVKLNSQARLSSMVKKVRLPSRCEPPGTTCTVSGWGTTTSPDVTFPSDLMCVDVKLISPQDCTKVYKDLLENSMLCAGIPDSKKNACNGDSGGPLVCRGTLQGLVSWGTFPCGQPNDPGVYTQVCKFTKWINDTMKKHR
GASC-1 inh – human JMJD2C demethylase inhibition; Q9H3R0; GST-JMJD2C(1-420) H3K9me3 demethylation, DELFIA europium; inhibition, % at 2.35 µM; 330,000 compounds, 0.069% hits; AID 2099;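 active means more than half of a compound's replicate wells show inhibition beyond 50%, single wells judged on their own value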;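 further: signal counts dimethyl H3K9 product captured on neutravidin plate; 0% = median of DMSO wells and 100% = 0.3 times that DMSO median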
Target sequence (Q9H3R0 1-420 limits assumed): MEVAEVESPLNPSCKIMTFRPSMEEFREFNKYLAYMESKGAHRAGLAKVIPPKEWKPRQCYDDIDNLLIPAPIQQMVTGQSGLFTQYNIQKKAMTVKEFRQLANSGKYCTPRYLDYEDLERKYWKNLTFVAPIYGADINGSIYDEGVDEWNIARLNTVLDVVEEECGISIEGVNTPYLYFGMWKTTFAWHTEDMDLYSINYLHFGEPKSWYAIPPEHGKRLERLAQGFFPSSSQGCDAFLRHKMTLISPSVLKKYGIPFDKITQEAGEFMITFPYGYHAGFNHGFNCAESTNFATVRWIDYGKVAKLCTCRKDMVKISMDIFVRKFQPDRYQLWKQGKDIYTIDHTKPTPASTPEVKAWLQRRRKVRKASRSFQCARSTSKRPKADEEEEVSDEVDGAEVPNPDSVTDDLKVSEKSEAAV
Rev-erbA mod – modulators of human Rev-erb alpha DNA binding. activity, % at 10 µM. 370,000 compounds, 0.79% hits. Rev-erbα–FITC-DNA binding, fluorescence polarization, 90 min. AID 1259318;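 active means activity above about 14%, limit read from the data; passing the limit was not always enough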;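 further: 0% = DMSO wells with 35 nM protein and 100% = DMSO wells with 750 nM protein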
PP5 primary – PP5 (human) phosphatase inhibition. P53041. purified PP5c, OMFP substrate fluorescence. inhibition, % at 6.7 µM. 320,000 compounds, 0.18% hits. AID 1987;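 active means inhibition above the campaign's mean inhibition across all tested compounds plus 3 SD, cut at about 9.5% in these data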;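 further: 0% = DMSO only and 100% = 100 µM cantharidin control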
PG9 binder – PG9 antibody binding by small molecule; 360,000 compounds, 0.43% hits; TR-FRET gp120-PG9 antibody binding; inhibition, % at 6.7 µM; in the data active means inhibition above about 8.5%
PP1 inh – PP1-alpha (human) inhibition in PP5 counter-screen | purified PP1alpha, OMFP fluorescence | AID 2235 | P62136 | inhibition, % at 6.7 µM | 320,000 compounds, 0.9% hits;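 active means inhibition above the mean inhibition of all tested compounds plus 3 SD, computed separately for each screening campaign, cut at about 15% in these data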
Rev-erbA confirm – Rev-erb alpha (human) modulation, hit confirmation | shares compounds with Rev-erbA mod | Rev-erb alpha FITC-DNA binding, fluorescence polarization, 90 min | activation, % at 25 µM | 3,000 compounds, 61% hits;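 active means activation at or above a set limit, or at least 3 SD above the negative control mean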;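 further: 0% = 35 nM protein with DMSO and 100% = 750 nM protein high control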
RORg counter – counter-screen for Rev-erb alpha modulators: RORgamma DNA binding. shares compounds with Rev-erbA mod. purified RORgamma protein-FITC-DNA binding, fluorescence polarization. IC50, µM. 910 compounds, 8% hits. AID 1259320;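 active means Compounds whose fitted half-maximal concentration for disrupting protein-DNA binding is below 10 micromolar; the record names Rev-erb in its text, so the target is in doubt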
* marks the source's active call; other numbers are inactive results; i = inactive; . = no result shown.

SMILES	KLK7 zymogen act	GASC-1 inh	Rev-erbA mod	PP5 primary	PG9 binder	PP1 inh	Rev-erbA confirm	others
N#Cc1ccc(OCC(=O)Nc2ccc3[nH]c(=O)[nH]c3c2)cc1	0.2	3.0	1.9	-0.8	1.4	-2.8	.
CC1Cc2ccccc2N1C(=O)CSc1nc2cc3c(cc2cc1C#N)OCO3 (centres undefined)	0.6	.	70.5*	1.9	4.5	3.3	31.6*
CCCOc1ccc(C2C(C(=O)c3ccc(C)o3)=C(O)C(=O)N2Cc2cccnc2)cc1 (centres undefined)	.	-18.7	.	3.4	.	10.6	.
Cc1cc(C)c2c(=O)[nH]c(SCC(=O)c3ccc(F)c(C)c3)nc2n1	-0.4	12.2	35.4*	-0.5	2.5	-2.9	24.2*
C[C@H]1CN([C@@H](C)CO)C(=O)CCCn2cc(nn2)CO[C@@H]1CN(C)S(=O)(=O)c1cn(C)cn1	-0.8	.	-1.5	.	-1.2	.	.
COc1ccc(-c2noc(COc3ccc4ccccc4c3Br)n2)cc1OC	-0.2	-9.0	29.1*	2.4	0.3	0.8	16.8*
COc1nc(-c2ccc(Cl)cc2)ccc1-c1noc(-c2ccco2)n1	-0.4	0.4	31.5*	-1.7	0.3	-9.1	0.9
CC(C)c1cc(C(C)C)c(S(=O)(=O)N2CCC(C(=O)NCc3cccs3)CC2)c(C(C)C)c1	-0.1	.	3.5	.	.	.	.
COc1ccc(N2C(=O)c3cccc4cccc(c34)C2=O)cc1	0.3	32.1	27.9*	2.4	-0.6	3.9	25.5*
Cc1ccccc1C(=O)N[C@@H](CC(C)C)C(=O)N1CCC[C@H]1C(=O)NCc1ccccc1	0.3	.	-2.2	.	-1.1	.	.
CN(CC(=O)Nc1ccccc1C(F)(F)F)C(=O)CCc1nc2sc3c(c2c(=O)[nH]1)CCCC3	0.9	2.5	30.1*	0.8	5.4	3.8	22.4*
C=CCN1C[C@@H](COCc2ccccc2)Oc2cc(F)ccc2S1(=O)=O	0.6	.	-1.1	.	.	.	.
CCCCCNC(=O)c1c[nH]c2ccc(S(=O)(=O)N3CCC4(CC3)OCCO4)cc2c1=O	-0.9	-0.7	37.7*	1.5	0.5	5.9	48.3*	RORg counter=>40
CC(C)NC(=O)N[C@@H]1C[C@@H]2O[C@@H](CO)CC[C@@H]2O[C@@H]1CCc1ccc(-c2ccc(F)cc2)cc1	0.1	.	7.3	.	.	.	.
O=C1C2C3C=CC(CC3)C2C(=O)N1c1ccc(F)cc1 (centres undefined)	-0.6	-3.8	3.3	0.1	-3.2	-1.3	.
CCCCCCCCCCCCOC(=O)CS(=O)(=O)O	.	.	-7.7	.	.	.	.
Cc1nn(-c2ccccc2)c(C)c1/C=N/NC(=O)CSc1nc2ccccc2c(=O)n1-c1ccc(Br)cc1	0.2	0.7	3.9	1.4	0.5	0.7	.
COc1ccc(OC)c(NC(=O)CS(=O)(=O)c2ccccc2)c1	-0.7	-6.9	-0.7	1.1	0.9	-1.9	.
Cn1nc(C(=O)Nc2ccc(Br)cc2)cc1C(=O)Nc1ccc(Br)cc1	0.1	3.3	13.3*	1.5	0.1	-0.3	5.7
COc1ccc2cc(C(=O)NCc3ccccc3)c(=O)oc2c1	0.1	-14.4	40.2*	-6.3	-2.3	-3.9	11.2
COc1ccc(-c2nsc3c(N4CCN(S(=O)(=O)c5ccccc5F)CC4)ncnc23)cc1	0.4	-13.0	31.5*	1.5	1.8	-2.9	12.8
CCN1CCN(CCCNC(=O)c2cc3cc4ccc(OC)cc4nc3o2)CC1	.	-5.3	.	0.2	.	-1.8	.
Cc1ccc(C=Nn2c(-c3n[nH]c4c3CCC4)n[nH]c2=S)s1	-0.1	.	3.5	.	.	.	.
CCOCCCNC(=O)c1cc2c(=O)[nH]c3ccccc3c2s1	1.5	0.8	1.8	0.4	0.2	0.1	.
Cn1c(=O)c2cc(NC(=S)NC3CCCCC3)ccc2n1-c1ccccc1	-13.8	.	5.9	.	-1.4	.	.
SMILES	KLK7 zymogen act	GASC-1 inh	Rev-erbA mod	PP5 primary	PG9 binder	PP1 inh	Rev-erbA confirm	others
CCOC(=O)c1cc2c(=O)c3ccccc3oc2nc1C	-0.4	-20.9	53.1*	-0.1	-2.7	3.1	44.0*	RORg counter=>40
CCN(CCO)C1CC(=O)N(c2ccccc2C)C1=O (centres undefined)	.	-5.3	.	-0.5	.	-3.0	.
Cc1ccc2cc(C)c(SCC(=O)Nc3cc(C)on3)nc2c1	0.5	7.8	11.2	1.1	5.5	1.7	.
CCNc1cc2n(c(=O)n1)CCc1cc(OC)c(OC)cc1-2	5.6	5.8	-1.5	-1.7	-0.9	-0.7	.
Cc1cc(-c2ccccc2)nc2oc3c(c12)NC(=O)CN(c1ccccc1)C3=O	-0.4	3.7	23.2*	-2.6	-1.5	-3.2	35.0*	RORg counter=1.13*
Cc1ccc(OCC(=O)O/N=C(\N)c2ccncc2)cc1C	-0.2	6.2	22.5*	-0.9	1.2	-0.1	-3.2
COC(=O)[C@]12C[C@H](CC(=O)NCc3cccs3)C(=O)N(Cc3cccc4ccccc34)C1=C[C@H](C1CCCC1)O[C@@H]2C	0.2	.	1.0	.	.	.	.
O=C(NC1CCCC1)c1cc2nc(-c3ccccc3)cc(-c3ccccc3)n2n1	-1.0	5.5	0.7	-1.9	-0.7	-0.1	.
COc1ccc2c(c1)oc(=O)c1ccccc12	-4.6	-16.2	2.4	2.2	1.1	-3.9	.
COC(=O)[C@]1(Cc2ccccc2)N[C@H](c2ccc(-c3cc(C(C)=O)cs3)cc2)[C@@H]2C(=O)N(C)C(=O)[C@@H]21	-0.2	-3.4	23.2*	3.5	2.5	0.4	12.3
O=c1oc2ccccc2c(NC(c2ccccc2)c2ccccc2)c1[N+](=O)[O-]	-0.1	11.4	39.1*	-0.2	0.1	4.0	60.3*	RORg counter=i
CCc1cc2cc(C)c(C)cc2nc1SCC(=O)Nc1cc(C)on1	-0.5	-2.4	35.6*	0.8	-2.7	-3.8	2.4
Cc1ccc(NC(=O)c2cc(=O)[nH]c3ccc(S(=O)(=O)N4CCOCC4)cc23)cc1	0.1	5.3	3.9	-0.7	-1.7	-1.2	.
CNc1cccc(-c2ccc(C(=O)N3CCOCC3)cc2)n1	3.5	.	3.8	.	-0.9	.	.
CC(=O)O[C@@H]1CCC[C@@]2(C(=O)Nc3ccccc32)[C@H]1NC(=O)C(C)C	1.1	.	2.8	.	.	.	.
COc1ccc(C(=O)NNC(=O)C(Cc2ccc(O)cc2)NC(=O)c2ccccc2NC(=O)c2ccc(OC)cc2)cc1 (centres undefined)	-1.0	0.7	44.9*	0.5	-0.6	-8.1	35.9*	RORg counter=>40
